Measurements as given in PubChem BioAssay (NCI).
Compounds without any hit were thinned out: in the full panel of roughly 83,000, 20% have a hit.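 Step 1: grow cells in 96-well plates. Step 2: add test compound at a single concentration. Step 3: incubate 48 h. Step 4: record percent growth.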 Values without a mark were called inactive. Calls of active or inactive are those of the source. The calls were made as follows: active = growth percent below 10; inactive = the rest.

Test system: HCT-15 colon
Assay: NCI-60 one-dose screen, 48 h (100 = growth as untreated, 0 = no growth, -100 = all killed)
Conditions: 10 µM unless noted

Row | SMILES | growth
1 | NC(=O)CSSCC(N)=O | 102%
2 | C=C(C)[C@@H]1CC[C@]2(C(=O)N3CCN(C)CC3)CC[C@]3(C)[C@H](CC[C@@H]4[C@@]5(C)CC[C@H](O)C(C)(C)[C@@H]5CC[C@]43C)[C@@H]12 | -83.9% (active)
3 | O=C1Nc2cc(Cl)ccc2/C1=C\c1c(-c2ccc(F)cc2)nc2ccccn12 | 12.5%
4 | CCc1ccc(-c2cn3ccnc3c(-c3ccc4ncn(Cc5ccccc5)c4c3)n2)cc1 | 25.3%
5 | CCOC(=O)c1cc(C(=O)c2ccc(OC)c(OC)c2)n2ccc(/C=C/c3cc[n+](CC(=O)c4ccc(OC)c(OC)c4)cc3)cc12 | 104%
6 | COc1cc(/C=C\c2cc(OC)c(OC)c(OC)c2)cc(NC(=O)/C=C/c2cc(OC)c(OC)c(OC)c2)c1OC | 34.6%
7 | CN1C(N2CCN(S(=O)(=O)c3ccccc3)CC2)=NS(=O)(=O)c2ccccc21 | 113%
8 | O=C1Nc2ccccc2/C1=C\c1c(-c2ccc(F)cc2)nc2ccccn12 | 58.2%
9 | OCc1cnc2ccccc2c1NC1CCCCCC1 | 98.4%
10 | Oc1c(Cl)cc(Cl)c(Cl)c1CNCCNCc1c(O)c(Cl)cc(Cl)c1Cl | 25.1%
11 | CN1[C@@H]2CC[C@H]1/C(=C\c1ccccc1)C(=O)/C2=C/c1ccccc1 | 27.9%
12 | O=C1c2c(c3c4cccc(F)c4[nH]c3c3ccc4ccccc4c23)C(=O)N1O | 15.5%
13 | CN(C)CCC(=O)c1ccc([N+](=O)[O-])cc1 | 103%
